In PubChem BioAssay (NCI) one finds growth data, which are given here for 5 compounds.

About 83,000 compounds went through this panel and 20% of them were active in at least one assay; those are over-represented in the sample as a whole.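 Single-dose data. Exposure time 48 hours. Values below 10 considered active.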 Values without a mark were called inactive. Active and inactive are the calls of the source.

This assay has as its system MDA-MB-468 breast. Briefly: NCI-60 one-dose screen, 48 h (100 = growth as untreated, 0 = no growth, -100 = all killed). The settings on record: 10 µM unless noted.
Consider `Cn1cnc2c(F)c(Nc3ccc(Br)cc3Cl)c(C(=O)NOCCO)cc21`, for which the growth is 92.5%. `CN1CCN(c2ccc(/C=C/C(=O)c3ccc(O)cc3)cc2)CC1`: the growth is 89.5%. On to `C[C@H]1[C@H](C)CC[C@]2(C(=O)OCCCC[P+](c3ccccc3)(c3ccccc3)c3ccccc3)CC[C@]3(C)C(=CC[C@@H]4[C@@]5(C)CC[C@H](OC(=O)C(Cl)Cl)C(C)(C)[C@@H]5CC[C@]43C)[C@H]12`, for which the growth was -70.3% (active).

As to `Cc1cc(N(CCCNc2ccnc3cc(Cl)ccc23)Cc2ccco2)nc(N2CCOCC2)n1`, the growth is 80.3%.

Regarding `N#CC1C(c2ccc(Cl)cc2)=Nc2c(c(-c3ccccc3)nn2-c2ccccc2)C12C(=O)Nc1ccc(Cl)cc12` (stereo not given), the growth was 26.3%.
